Source: PubChem BioAssay (National Center for Advancing Translational Sciences (NCATS))
This is a sample that favours compounds with a hit; in the whole collection about 2.1% have one here.
aSyn rescue – alpha-synuclein toxicity inhibition in yeast | hit rate 0.14% among 370,000 | Yeast expressing alpha-synuclein, growth rescue, BacTiter-Glo, 24 h | Potency, µM (doses to about 46.1 µM), most hits filed as activators; also: nearly all actives have a fitted effect of over 65% in size
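Rescue of yeast growth: cells expressing toxic alpha-synuclein, induced in galactose at OD600 0.02, incubated with compound 24 h at 30 C. ATP luminescence quantified growth; inhibitors of toxicity appear as activators.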
AT treatment – potential ataxia-telangiectasia treatment | F2112 A-T fibroblasts, KAP-1 phosphorylation AlphaLISA; neocarzinostatin DNA damage 30 min before lysis | hit rate 0.19% among 320,000 | Potency, µM (series often up to 57.5 µM), most hits filed as activators; also: nearly all actives have a fitted effect of over 45% in size
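hTERT-immortalized A-T patient fibroblasts (F2112), 500 cells/well in OPTI-MEM, 1% FBS, got compounds for 60 min, then NCS for 30 min at 37C. Lysates were then assayed for phospho-KAP-1 by AlphaLISA (anti-pKAP1 donor, anti-KAP1 acceptor beads), 6 hr at 25C.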
Abeta yeast res – compounds reversing amyloid beta toxicity in yeast; yeast expressing A-beta42, growth rescue, OD600, 48 h; response scale: 0% DMSO, 100% iron-clioquinol control; Potency, µM (doses to about 46.1 µM), most hits filed as activators; hit rate 0.063% among 410,000; also: nearly all actives have a fitted effect of over 55% in size
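Yeast A-beta toxicity model in growth medium with pinned compounds, 48 h at 30 C; growth read as absorbance at 600 nm. Normalized to FeCl3/clioquinol equimolar mix (positive) and DMSO (negative).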
GRP78 ERSR act – induces the endoplasmic reticulum stress response in human glioma cells; Potency, µM, actives largely listed as activators; hit rate 0.02% among 420,000; U87-MG GRP78 promoter luciferase reporter, 16 h; also: series mostly up to about 76 µM; nearly all actives have a fitted effect of over 35% in size
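ERSR induction read as luciferase luminescence (Bright-Glo, 10 min at room temperature) in stably transfected human U87-MG glioma cells exposed to compounds for 16 h, using GRP78 as sensor.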
Mito fusion yeast – mitochondrial division inhibition or fusion activation; S. cerevisiae fusion-defective mutant growth rescue, CellTiterGlo 48 h; Potency, µM (series often up to 46.1 µM), usual class: activators; hit rate 0.23% among 320,000; AID 485298; also: nearly all actives have a fitted effect of over 45% in size
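Temperature-sensitive fusion-defective S. cerevisiae (e.g. fzo1-1, mgm1-5) were grown with compound in YPEG medium (3% ethanol, 3% glycerol) for 48 hours at 37C. Growth rescue was measured as viability by CellTiterGlo luminescence after 10 minutes at ambient.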
TDP-43 yeast inh – rescues yeast growth from TDP-43 toxicity | TDP-43 expressing yeast growth rescue, BacTiter-Glo, 24 h | Potency, µM (titrated, usually from 46.1 µM), usual class: activators | hit rate 1.8% among 410,000; also: nearly all actives have a fitted effect of over 50% in size
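Cell-based yeast growth screen: TDP-43 expression induced in galactose, inoculum OD600=0.02 after raffinose pregrowth to mid-log. Read-out BacTiter-Glo luminescence at 24 hr, 30 deg C; inhibition of toxicity seen as signal increase.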
Hits are given with their value; i = inactive; ? = inconclusive; nt = not tested or not shown; [ ] = another dose, or the depositor's remark. Calls follow the shape of the dose curve; as a rule, active = well fitted curve in the direction sought with a large enough effect; inconclusive = small, poorly fitted or top-dose-only effect, or another doubt; inactive = no such curve, though single readings can be large; an effect the other way counts as inactive or inconclusive.

SMILES | aSyn rescue | AT treatment | Abeta yeast res | GRP78 ERSR act | Mito fusion yeast | TDP-43 yeast inh
COc1ccc([C@H]2CC(=O)C=C(c3cccc(C(C)C)c3)C2)cc1OC | i | i | i | i | ? | 20µM
CN(Cc1ccccc1F)C(=O)c1ccc(Oc2ccccc2)cc1 | i | 14µM | i | i | i | ?
COc1ccc(-c2n[nH]c(C)c2-c2ccc(Cl)cc2)c(O)c1 | i | i | i | i | i | i
COc1cccc(C(O)c2nc(-c3ccc4ccccc4c3)cs2)c1 (configuration not stated) | ? | nt | i | i | nt | 22.4µM
O=C(Nc1ccc(F)cc1)c1ccc(CSc2ccccc2)o1 | i | i | i | i | ? | 16µM
Cc1cc(C(=O)N2CCN(c3cccc(Cl)c3)CC2)c2c(C)nn(-c3ccccc3Cl)c2n1 | nt | nt | i | i | nt | 20µM
Cc1cc(NS(=O)(=O)c2ccc(C(C)C)cc2)no1 | i | i | ? | i | i | 14µM
COC(=O)C1CCN(Cc2ccc3c(c2)CN(C(=O)c2cc(C)on2)CCO3)CC1 | nt | nt | nt | i | nt | nt
Nc1c(Br)cc(Br)c2cccnc12 | i | nt | nt | i | nt | nt
CCOC(=O)c1cccc(C2=CC(=O)C[C@H](c3ccc(OC)c(OC)c3)C2)c1 | i | i | i | i | i | 22µM
Cc1ccc2c(c1)N(C(=O)N1CCC(C(=O)NCc3cccs3)CC1)CC(C)O2 (configuration not stated) | nt | nt | i | i | nt | i
CCO[C@@H](Cc1ccc(OCCc2ccc(OS(C)(=O)=O)cc2)cc1)C(=O)O | nt | nt | nt | i | nt | nt
COC(=O)c1ccccc1NC(=O)CCc1ccccc1 | i | i | i | i | i | 10µM
COc1cccc(CNC(=O)c2c(OC)cc(=O)n3c2CCN(C(=O)C2CC24CCCCC4)CC3)c1 (configuration not stated) | nt | nt | nt | i | nt | nt
CCC12CN3CC(C)(CN(C1)C3c1c[nH]c3ccc(OC)cc13)C2=O (configuration not stated) | nt | nt | i | i | nt | i
COc1ccc2c(c1)OC(C)CN(CCNC(=O)c1ccc(-n3cccn3)cc1)C2 (configuration not stated) | nt | nt | nt | i | nt | nt
COc1ccccc1C(=O)N1CCN(c2cccc(C(F)(F)F)c2)CC1 | i | i | i | i | i | 14µM
Clc1ccccc1Cn1nnc(-c2cccs2)n1 | i | i | i | i | i | ?
c1ccc(Oc2c3ccccc3nc3ccccc23)cc1 | i | i | i | i | i | i
COc1ccccc1NC(=S)N(Cc1ccccn1)Cc1ccccc1Cl | i | i | i | i | i | i
Cc1cc(Cn2cnc3c2C[C@@H](C(=O)O)N(C(=O)C(c2ccccc2)c2ccccc2)C3)ccc1N | i | nt | nt | i | i | nt
CC1=NNC(=O)C1CC(=O)N/N=C/C(Br)=C/c1ccccc1 (configuration not stated) | i | i | i | i | i | 14µM
Cc1nn(C)c2c1c(-c1ccccc1)cc(=O)n2C(C)C(=O)NCCc1ccc(Cl)cc1 (configuration not stated) | nt | nt | i | i | nt | 22µM
C=C1C(=O)[C@]23C[C@H]1CCC2[C@@]1(C)C(C[C@@H]3O)[C@](C)(C(=O)OC)CC[C@@H]1OC(C)=O (some centres not stated) | i | nt | i | i | nt | ?
Cc1ccc(CNS(=O)(=O)c2cc(C(=O)Nc3cccc(C(F)(F)F)c3)ccc2F)cc1 | nt | nt | i | i | nt | i
SMILES | aSyn rescue | AT treatment | Abeta yeast res | GRP78 ERSR act | Mito fusion yeast | TDP-43 yeast inh
Nc1nc2ccccc2n1/N=C/c1ccc([N+](=O)[O-])s1 | i | i | i | i | 11µM | i
COC(=O)c1ccc2c(c1)N(Cc1cc(C)ccc1C)C(=O)c1ccccc1S2 | i | nt | i | i | nt | i
O=C(CCn1c(=O)c2cccn2c2cccnc21)N1CCN(c2ccccc2)CC1 | nt | nt | i | i | nt | i
COc1ccc(N2CCN(C(=O)Cc3noc4ccc(C)cc34)CC2)cc1 | nt | nt | i | i | nt | 11µM
COc1ccc(-c2cc(-c3ccccc3)nc3ncnn23)cc1 | i | i | i | i | i | 14µM
O=S(=O)(NCCOc1ccccc1F)c1cccc(Br)c1 | i | i | ? | i | i | 13µM
CCCCN(CC)CCCNC(=O)c1cn(CC(C)C)c(=O)c2c1c1ccccc1n2C | i | 25µM | i | i | i | i
Clc1ccc(OCc2nn3c(C4CCCCC4)nnc3s2)cc1 | i | i | i | i | i | 20µM
COC(=O)C1=NN(C(=O)c2cccc(Br)c2)C(O)(c2ccc(Cl)cc2)C1 (configuration not stated) | 17.8µM | i | i | i | i | ?
Nc1nc2ccccc2n1/N=C/c1cccnc1 | i | nt | i | i | nt | i
COCc1c(C(=O)N2CCCCC2c2cccnc2)cnn1-c1ncc2c(n1)-c1ccccc1CCC2 (configuration not stated) | nt | nt | nt | i | nt | nt
CC(C)NC(=O)C1(N2C(=O)c3ccccc3C2=O)CCCC1 | i | nt | i | i | nt | 11µM
COCCC(=O)NCC1Cc2cc(Cl)cc(-c3ccc4[nH]ccc4c3)c2O1 (configuration not stated) | nt | nt | nt | i | nt | nt
COc1ccc(Nc2nc(-c3cc4cccc(OC)c4oc3=O)cs2)cc1 | i | i | i | i | i | i
COc1cc([N+](=O)[O-])cc(/C=N/NC(=O)C(C)Nc2ccccc2C)c1O (configuration not stated) | i | i | i | i | i | 20µM
CN(C)c1ncc2ncc(=O)n(Cc3cccs3)c2n1 | nt | nt | nt | i | nt | nt
O=C(Nc1cccc(C(F)(F)F)c1)Nc1nnc(N2CCCCCC2)s1 | nt | nt | i | i | nt | i[9.22 µM]
CC[C@@H](C)[C@H]1O[C@]2(CC[C@H]1C)C[C@@H]1C[C@@H](CC=C(C)[C@@H](O[C@H]3C[C@H](OC)[C@@H](O[C@H]4C[C@H](OC)[C@@H](O)[C@H](C)O4)[C@H](C)O3)[C@@H](C)C=CC=C3CO[C@@H]4[C@H](O)C(C)=C[C@@H](C(=O)O1)[C@]34O)O2 | i | nt | nt | i | 2.31µM | nt
CC1C/C(=C/c2ccncc2)C(=O)/C(=C/c2ccncc2)C1 (configuration not stated) | i | i | i | i | i | ?
CCOC(=O)c1nnn(-c2nc(OC)nc(N3CCCCC3)n2)c1-c1ccccc1 | nt | i | nt | nt | i | nt
Cc1ccccc1NC(=S)N(Cc1ccccn1)Cc1ccccc1Cl | i | i | 13µM | i | i | ?
CCCNS(=O)(=O)/C=C/c1ccccc1 | i | i | i | i | i | i[9.22 µM]
COc1cccc(OC)c1CNC(=O)CCSCc1ccccc1F | i | i | i | i | i | i
CCN1CCN(C(=O)c2cc(NC(=O)COC)cc3nc(-c4ccncc4)n(C)c23)CC1 | nt | nt | nt | i | nt | nt
CCOC(=O)C1CCN(C(=O)c2cc3c(-c4ccc(OC)c(OC)c4)nn(C)c3s2)CC1 | i | i | i | i | i | 14µM
CCOC(=O)c1c(C)sc2c1N(C(=O)CCl)c1cc(Cl)ccc1S2 | i | ? | i | i | i | 20µM
